Results from PubChem BioAssay AID1159580 (chemical genetic matrix, 2015).
“And” between values parts separate entries of the source, which are not always exact repeats. Equal entries are not always repeated. Among all 5,500 compounds or so, about 2,000 (36%) were called active. Inconclusive results (about 18%) are left out. No stated cut-off is given here; in the data, active means normalized growth mostly below about 0.91 (no sharp cut-off); inconclusive means no clear call, values can overlap the other calls; inactive means mostly above about 0.92. The list shows a part of the results.

Assay: chemical genetic growth profiling, strain panel (AID 1159580);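 further: tested at 20 µM; growth read once vehicle control cultures reached saturation at 30 °C; 1 = growth at the plate median or of vehicle wells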
Conditions: S. cerevisiae deletion strains, growth OD

Measured: normalized growth

COc1ccc2c(c1)c(CC(=O)O)c(C)n2C(=O)c1ccc(Cl)cc1
inactive: locus YAL013W, strain DEP1, stronger effect = lower value 1.01 | locus YAL021C, strain ccr4, stronger effect = lower value 0.987 | locus YAL026C, strain drs2, stronger effect = lower value 0.974 | locus YAL030W, strain snc1, stronger effect = lower value 0.988 | locus YAL040C, strain CLN3, stronger effect = lower value 0.997 | locus YBL061C, strain skt5, stronger effect = lower value 0.959 | locus YBR009C, strain hhf1, stronger effect = lower value 0.931 | locus YBR021W, strain FUR4, stronger effect = lower value 1 | locus YBR023C, strain chs3, stronger effect = lower value 0.969 | locus YBR171W, strain sec66, stronger effect = lower value 0.967 | locus YBR229C, strain ROT2, stronger effect = lower value 1 | locus YBR231C, strain swc5, stronger effect = lower value 0.972 | locus YBR279W, strain paf1, stronger effect = lower value 0.988 | locus YCL011C, strain gbp2, stronger effect = lower value 0.921 | locus YCL016C, strain dcc1, stronger effect = lower value 0.919 | locus YCL029C, strain bik1, stronger effect = lower value 0.988 | locus YCL061C, strain MRC1 (second series), stronger effect = lower value 1.01 | locus YCL061C, strain MRC1, stronger effect = lower value 0.96 | locus YCL069W, strain vba3, stronger effect = lower value 0.986 | locus YCR088W, strain abp1, stronger effect = lower value 0.99 | locus YDL005C, strain med2, stronger effect = lower value 0.973 | locus YDL035C, strain GPR1, stronger effect = lower value 1.02 | locus YDL040C, strain nat1, stronger effect = lower value 0.991 | locus YDL074C, strain BRE1, stronger effect = lower value 1.02 | locus YDL101C, strain DUN1, stronger effect = lower value 1.01 | locus YDL185W, strain tfp1, stronger effect = lower value 0.973 | locus YDL192W, strain arf1, stronger effect = lower value 0.998 | locus YDR001C, strain nth1, stronger effect = lower value 0.978 | locus YDR069C, strain doa4, stronger effect = lower value 1.01 | locus YDR101C, strain arx1, stronger effect = lower value 1.02 | locus YDR137W, strain rgp1, stronger effect = lower value 0.95 | locus YDR159W, strain sac3, stronger effect = lower value 1.01 | locus YDR162C, strain NBP2, stronger effect = lower value 0.995 | locus YDR195W, strain ref2 1.02 | locus YDR297W, strain sur2, stronger effect = lower value 1.01 | locus YDR318W, strain mcm21, stronger effect = lower value 0.979 | locus YDR334W, strain swr1, stronger effect = lower value 0.981 | locus YDR335W, strain msn5, stronger effect = lower value 0.991 | locus YDR363W, strain ESC2, stronger effect = lower value 0.996 | locus YDR388W, stronger effect = lower value 0.982 | locus YDR392W, strain spt3, stronger effect = lower value 0.885 | locus YDR502C, strain sam2, stronger effect = lower value 0.981 | locus YEL003W, strain gim4, stronger effect = lower value 1 | locus YEL037C, strain rad23, stronger effect = lower value 0.961 | locus YEL061C, strain CIN8 (second series), stronger effect = lower value 0.979 | locus YEL061C, strain CIN8, stronger effect = lower value 1 | locus YER002W, strain NOP16, stronger effect = lower value 1.02 | locus YER015W, strain faa2, stronger effect = lower value 0.976 | locus YER016W, strain bim1, stronger effect = lower value 0.989 | locus YER110C, stronger effect = lower value 0.986 | locus YER111C, strain swi4, stronger effect = lower value 0.98 | locus YER155C, strain BEM2 (second series), stronger effect = lower value 0.874 | locus YER155C, strain BEM2, stronger effect = lower value 0.989 | locus YER167W, strain BCK2, stronger effect = lower value 0.995 | locus YFR010W, strain ubp6, stronger effect = lower value 0.975 | locus YGL078C, strain dbp3, stronger effect = lower value 0.978 | locus YGL086W, strain mad1, stronger effect = lower value 0.995 | locus YGL167C, strain pmr1, stronger effect = lower value 0.983 | locus YGL173C, strain kem1, stronger effect = lower value 0.985 | locus YGL227W, strain vid30, stronger effect = lower value 0.976 | locus YGL240W, strain doc1, stronger effect = lower value 1.01 | locus YGL248W, strain PDE1, stronger effect = lower value 1.01 | locus YGL253W, strain hxk2, stronger effect = lower value 0.993 | locus YGR135W, strain pre9, stronger effect = lower value 0.963 | locus YGR252W, strain gcn5, stronger effect = lower value 0.94 | locus YHR013C, strain ard1, stronger effect = lower value 0.968 | locus YHR027C, strain rpn1, stronger effect = lower value 0.981 | locus YHR030C, strain SLT2, stronger effect = lower value 1.01 and 0.952 | locus YHR079C, strain IRE1 (second series), stronger effect = lower value 0.987 | locus YHR079C, strain IRE1, stronger effect = lower value 0.96 | locus YHR094C, strain hxt1, stronger effect = lower value 0.975 | locus YHR129C, strain ARP1, stronger effect = lower value 1.01 | locus YHR142W, strain chs7, stronger effect = lower value 0.912 | locus YHR200W, strain rpn10, stronger effect = lower value 0.99 | locus YIL066C, strain RNR3, stronger effect = lower value 1 | locus YIL073C, strain SPO22, stronger effect = lower value 0.987 | locus YIL125W, strain kgd1, stronger effect = lower value 0.945 | locus YIR030C, strain dcg1, stronger effect = lower value 0.986 | locus YJL092W, strain hpr5, stronger effect = lower value 0.92 | locus YJL095W, strain BCK1 (second series), stronger effect = lower value 0.996 | locus YJL095W, strain BCK1, stronger effect = lower value 1 and 0.969 | locus YJL115W, strain asf1, stronger effect = lower value 0.969 | locus YJL129C, strain trk1, stronger effect = lower value 0.909 | locus YJL134W, strain LCB3, stronger effect = lower value 0.997 | locus YJL154C, strain vps35, stronger effect = lower value 0.989 | locus YJL164C, strain tpk1, stronger effect = lower value 0.976 | locus YJL166W, strain qcr8, stronger effect = lower value 0.977 | locus YJL168C, strain set2, stronger effect = lower value 0.979 | locus YJL187C, strain SWE1 (second series), stronger effect = lower value 1 | locus YJL187C, strain SWE1, stronger effect = lower value 0.991 | locus YJR043C, strain POL32, stronger effect = lower value 1.02 | locus YJR066W, strain TOR1, stronger effect = lower value 0.911
